High-throughput results deposited in PubChem by National Center for Advancing Translational Sciences (NCATS).
GLS inh: qHTS for Inhibitors of Glutaminase (GLS). AID 624170, 2012. Glutaminase kidney isoform, mitochondrial (Homo sapiens), O94925. 0.21% of 410,000 active. GLS enzymatic activity, qHTS titration. Potency, µM (titrated, usually from 45.5 µM), most hits filed as inhibitors
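hKGA in 45 mM KH2PO4 (pH 8.2), 0.02% Tween-20 with compound, then 1mM L-Glutamine (stock as added) plus glutamate oxidase/HRP/Amplex red coupling mix. Fluorescence read initially and after 30 min at RT; signal change reflects glutamate formation.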
TrxR1 substrate: qHTS Assay for Substrates of Mammalian Selenoprotein Thioredoxin Reductase 1 (TrxR1): qHTS; Thioredoxin reductase 1, cytoplasmic (Rattus norvegicus), O89049; purified TrxR1 substrate turnover, NADPH consumption readout; Potency, µM (titrated, usually from 114 µM); 0.01% of 390,000 active; AID 588456, 2011; further: nearly all actives have a fitted effect of over 50% in size
Target sequence (O89049 whole entry, looked up): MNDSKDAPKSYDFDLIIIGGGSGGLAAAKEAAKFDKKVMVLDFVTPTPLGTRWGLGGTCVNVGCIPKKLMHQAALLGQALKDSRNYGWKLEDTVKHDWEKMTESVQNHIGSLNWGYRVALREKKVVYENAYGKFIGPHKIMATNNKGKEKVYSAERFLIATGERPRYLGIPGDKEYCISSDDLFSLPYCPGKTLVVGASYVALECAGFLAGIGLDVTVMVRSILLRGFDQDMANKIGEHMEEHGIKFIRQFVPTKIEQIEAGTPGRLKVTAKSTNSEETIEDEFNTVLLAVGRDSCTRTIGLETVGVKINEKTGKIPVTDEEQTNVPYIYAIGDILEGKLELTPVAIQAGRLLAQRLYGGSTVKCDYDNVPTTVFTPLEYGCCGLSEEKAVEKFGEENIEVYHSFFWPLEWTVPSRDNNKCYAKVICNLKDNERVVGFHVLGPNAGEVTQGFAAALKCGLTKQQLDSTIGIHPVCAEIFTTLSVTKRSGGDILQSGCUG
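Rat TrxR1, dispensed at 90 nM, was prereduced with 400 uM NADPH (final) for 5 min at ~22 deg C, then incubated with compound 15 min before 400 uM selenite. A first-read NADPH fluorescence drop versus no-compound background flagged substrates.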
TrxR1 inh: qHTS Assay for Inhibitors of Mammalian Selenoprotein Thioredoxin Reductase 1 (TrxR1): qHTS. Thioredoxin reductase 1, cytoplasmic (Rattus norvegicus), O89049. recombinant rTrxR1, NADPH fluorescence consumption, selenite substrate. Potency, µM (top dose mostly 114 µM), usual class: inhibitors. 1% of 390,000 active; further: nearly all actives have a fitted effect of over 65% in size
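Rat TrxR1 (90 nM in the dispensed reagent) was pre-reduced with 400 uM NADPH for 5 min at room temperature, then incubated with compound for 15 min. After 400 uM selenite was added, NADPH fluorescence (Ex 340/Em 450 nm) was followed for 8 min.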
IDH1 R132H inh: qHTS for Inhibitors of mutant isocitrate dehydrogenase 1 (IDH1): qHTS. Isocitrate dehydrogenase [NADP] cytoplasmic (Homo sapiens), O75874. IDH1-R132H enzyme, NADPH consumption, diaphorase/resazurin fluorescence. Potency, µM (top dose mostly 76.6 µM), actives largely listed as inhibitors. 0.093% of 390,000 active. AID 602179, 2012; further: nearly all actives have a fitted effect of over 65% in size
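IDH1-R132H (0.5 ug/mL) preincubated 30 min with compound, then NADPH (0.016 mM) and alpha-KG (2 mM) added; 80 min at RT, pH 7.5. Remaining NADPH coupled via diaphorase/resazurin to fluorescence (540/590 nm); concentration-response curves normalized to no-enzyme control.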
Hits are given with their value; . = inactive; ? = inconclusive; / = not tested or not shown; [ ] = another dose, or the depositor's remark. Compounds with a hit are over-represented: about 1.2% of the library has one in this group of screens. The call rests on the fitted dose curve; in most records, active means well fitted curve in the direction sought with a large enough effect; inconclusive means small, poorly fitted or top-dose-only effect, or another doubt; inactive means no such curve, though single readings can be large; an effect the other way counts as inactive or inconclusive.

SMILES	GLS inh	TrxR1 substrate	TrxR1 inh	IDH1 R132H inh
Cc1ccc(N2C(=O)CS/C2=C(\C(Cl)=C(Cl)Cl)[N+](=O)[O-])cc1	.	.	31.6µM	.
CCn1c(SCc2nc3ccccc3nc2C)nnc1-c1cccs1	.	.	.	.
COc1ccc(S(=O)(=O)CCC(=O)N2CCN(c3ccc([N+](=O)[O-])cc3)CC2)cc1	.	.	.	.
COc1ccc2nc(-c3ccc(N)cc3)[nH]c2c1	.	.	.	.
N#Cc1c(Cl)nc(N/N=C/c2ccccc2)c(Cl)c1Cl	.	.	.	.
COc1cc(Cl)c(C)cc1NC(=O)c1c(C)oc2nc(C)nc(N3CCCC3)c12	.	.	.	.
C=CC(=O)Oc1ccc(N2Cc3ccccc3C2=O)cc1	.	.	3.5µM	.
CCOC(=O)c1[nH]c(=O)[nH]c1CSc1nc(C)cc(C)n1	.	.	.	.
Cc1csc(/C(=N/OC(=O)c2ccco2)C(N)=O)n1	.	.	11µM	.
CC(C)CNC(=O)C1(C)CCCN1C(=O)Cc1cccc2ccccc12 (stereo not drawn)	.	/	/	/
Cc1ccc(C(=O)Nc2nnc(S(=O)(=O)N(C)Cc3ccco3)s2)cc1	.	.	.	.
O=C(c1ccc([N+](=O)[O-])o1)N1CCc2ccccc21	.	.	.	.
CC(=O)Nc1ccc(C(=O)Nc2nc(-c3ccccn3)cs2)cc1	.	.	50µM	.
Cc1sc2ccccc2[n+]1CCc1ccccc1	/	.	.	/
O=C(CCC(=O)Nc1ccc(Cl)cc1Cl)N/N=C/c1ccc([N+](=O)[O-])o1	.	.	11.2µM	.
Cc1ccc(O)c(Nc2nc(-c3ccccc3)nc3ccccc23)c1	.	.	.	.
Cc1ccc(S(=O)(=O)/N=C(/NC(=S)Nc2ccccc2)c2ccccc2)cc1	.	.	8.91µM	.
COc1cc(-c2ncc3ccccn23)cc(OC)c1OC	.	.	.	.
N#Cc1ccc(NC(=O)COc2ccccc2C(=O)Nc2ccccc2)cc1	/	.	.	/
Cc1c(-c2nsc(NC(=O)c3ccccc3)n2)nnn1-c1ccc(C(F)(F)F)c(Cl)c1	.	.	.	.
CCC(C)C(N)C1=NC(C(=O)N[C@@H](CC(C)C)C(=O)N[C@H](CCC(=O)[O-])C(=O)N[C@H](C(=O)N[C@H]2CCCCNC(=O)[C@H](CC(N)=O)NC(=O)[C@@H](CC(=O)[O-])NC(=O)[C@H](Cc3cnc[nH]3)NC(=O)[C@@H](Cc3ccccc3)NC(=O)[C@H]([C@@H](C)CC)NC(=O)[C@@H](CCCN)NC2=O)[C@@H](C)CC)CS1.[Zn+2] (stereo partly drawn)	?	.	.	31.6µM
CCOC(=O)CSc1nnc(NCC(=O)OC(C)C)c(=O)[nH]1	.	.	1.8µM	.
NCCCC(N)C(=O)O (stereo not drawn)	.	/	/	/
CCCSc1nc(O)c(C(c2ccc(OC)c(O)c2)c2c(O)nc(SCCC)n(C)c2=O)c(=O)n1C	.	.	11µM	.
O=c1c2c3nc4ccccc4nc3n(Cc3ccccc3)c2ncn1Cc1ccco1	.	.	18µM	.
SMILES	GLS inh	TrxR1 substrate	TrxR1 inh	IDH1 R132H inh
COc1ccc(NC(=O)CN(C)CC(=O)c2c(C)[nH]c3ccccc23)cc1	.	.	22.4µM	.
COc1cccc(NC(=O)CN2CCN(C(=O)c3ccco3)CC2)c1	.	.	70.8µM	.
CC[C@]1(O)C[C@H]2CN(CCC3=c4ccccc4=N[C]3[C@@](C(=O)OC)(c3cc4c(cc3OC)N(C)[C@H]3[C@@](O)(C(N)=O)[C@H](O)[C@]5(CC)C=CCN6CC[C@]43[C@@H]65)C2)C1	.	/	/	/
CC1(C)SC2C(N3C(=O)C(c4ccccc4)NC3(C)C)C(=O)N2C1C(=O)O (stereo not drawn)	28µM	/	/	/
COc1ccccc1CN1CC(C(=O)N(C)Cc2ccc(C)o2)CCC1=O (stereo not drawn)	.	.	35.5µM	.
COc1ccc(NC(=O)c2cccc(N3C(=O)c4cccc([N+](=O)[O-])c4C3=O)c2)cc1	.	.	.	.
O=C1CC(c2ccc(O)c(O)c2)Oc2cc(O)cc(O)c21 (stereo not drawn)	?	.	.	.
O=C(NN1C(=O)/C(=C/C=C/c2ccco2)SC1=S)c1ccncc1	7.9µM	.	13µM	.
Nc1nc2ccc(O)cc2s1	13µM	.	.	.
Nc1ccc(/C=C/c2ccc(N)cc2S(=O)(=O)O)c(S(=O)(=O)O)c1	11µM	/	/	/
CC(=O)C1=C(C)OC(N)=C(C#N)C1c1ccco1 (stereo not drawn)	.	.	11µM	.
CCOC(=O)CCCCC(=O)c1[nH]c(=O)[nH]c1CSc1nc(C)cc(=O)[nH]1	.	.	3.16µM	.
O=C(N/N=C/C=C/c1ccco1)c1ccccc1Cl	.	.	56µM	.
Cc1onc(-c2c(F)cccc2Cl)c1C(=O)N[C@@H]1C(=O)N2[C@H]1SC(C)(C)[C@H]2C(=O)O	3.5µM	/	/	/
